The values that follow come from PubChem BioAssay (NCATS).

Results filed as inconclusive are left out. A number with no mark means an inactive call. Calls come from the whole dose curve; as a rule, active = well fitted activation curve with a large enough effect; inconclusive = small, poorly fitted or top-dose-only effect; inactive = flat fitted curve, though single readings scatter.

This experiment is described as follows: Primary redox qHTS assay for identification of artifact compounds. (AID 1845223).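 Note: 0% = DMSO and 100% = reference compound.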 Particulars: Amplex Red/HRP redox cycling with DTT, fluorescence; series mostly up to 53.8 µM; redox activity (% of DA3003): at the top concentration. In a few lines: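 Redox-cycling detection via DTT (250 uM final) oxidation coupled to Amplex Red (25 uM)/HRP (250 mU/mL) in HBSS. 15 min preincubation plus 30 min after DTT, room temperature. Ex/Em 525/598 nm; 4-parameter Hill fit against DMSO and 10 uM DA3003.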
As for `NC1CCC(N[C@@H]2C[C@H]2c2ccccc2)CC1` (some centres not stated), the “redox activity (% of DA3003)” value is -3.18%.
Turning to `c1ccc(Nc2nc3c(s2)CCCc2[nH]ncc2-3)nc1`, the “redox activity (% of DA3003)” value was -2.82%.
Take `COC12CC3C(C(C)C1=CC(=O)O2)C(O)C(OC(C)=O)C1C(C)(C)C(OC(C)=O)CCC31C` (configuration not stated): the “redox activity (% of DA3003)” value was 3.73% [at 25.6 µM].
Take `CC(=O)OCCC(C)CCC1C(C)(O)CCC2C(C)(C)CCCC21C` (configuration not stated): the “redox activity (% of DA3003)” value was 1.22%.
As for `FC(F)(F)c1cc(C(F)(F)F)c2ccc3nc(-c4nnco4)cn3c2n1`, the “redox activity (% of DA3003)” value is -2.78%.
For the molecule `C=CC1C(O[C@@H]2O[C@H](CO)[C@@H](O)[C@H](O)[C@H]2O)OC=C(C(=O)OC)C1Cc1nccc2c1[nH]c1ccccc12` (some centres not stated), the “redox activity (% of DA3003)” value was 3.74% [at 25.6 µM].
Under `O=C(/C=C/c1ccc(O)c(O)c1)OCc1ccccc1O[C@@H]1O[C@H](CO)[C@@H](O)[C@H](O)[C@H]1O` stands -6.38% [at 25.6 µM]; under `C=C1CC[C@@H]2[C@](C)(CO[C@@H]3O[C@H](CO)[C@@H](O)[C@H](O)[C@H]3O)CCC[C@@]2(C)[C@@H]1CCC1=CCOC1=O`, 15.2% [at 25.6 µM]; under `CC1(C)NC2N(C1=O)c1ccccc1C2(O)CC(C(=O)O)n1cnc2ccccc2c1=O` (configuration not stated), -4.35% [at 25.6 µM].
On to `OC[C@H]1O[C@@H](OCCc2ccc(O)cc2)[C@H](O)[C@@H](O)[C@@H]1O`, for which the “redox activity (% of DA3003)” value is -15.3%.
Turning to `COC1(CC(C)C)NC(=O)C(O)(Cc2ccccc2)NC1=O` (configuration not stated), the “redox activity (% of DA3003)” value was 0.473%.
Take `CC1=CC(=O)C[C@H]2[C@@H]1CC[C@@H](C)[C@]21CO[C@H](c2ccoc2)C1=O`: the “redox activity (% of DA3003)” value is -17.2%.
For `Cc1ccc(C(=O)Nc2ccc(Oc3cc4cnn(C)c4cc3-c3cn[nH]c3)c(F)c2)c(=O)n1-c1ccc(F)cc1`, the “redox activity (% of DA3003)” value was -7.68%.
For the molecule `CC(=O)OC[C@@]12[C@H](O)C[C@@H](C)[C@]3(C[C@@H](c4ccoc4)OC3=O)[C@H]1C[C@H](O)C[C@]21CO1`, the “redox activity (% of DA3003)” value is -15.3% [at 25.6 µM].
`CC1CCC2(O1)C(C)(C)CC(O[C@@H]1O[C@H](CO[C@@H]3OC[C@](O)(CO)[C@H]3O)[C@@H](O)[C@H](O)[C@H]1O)CC2(C)O` (some centres not stated): the “redox activity (% of DA3003)” value is -0.224% [at 25.6 µM].
Under `COc1cccc2c1CCC[C@H]2CN(C)CCc1ccc2ccoc2c1` stands -2.21%.
Consider `CCOC(=O)[C@H](CCc1ccccc1)CC1(C(=O)N[C@H]2CCc3ccccc3N(CC(=O)O)C2=O)CCCC1`, for which the “redox activity (% of DA3003)” value was 16%.
